Entries with a potency or affinity are not part of this list. Calls of active or inactive are those of the source. No rule for the calls is given here.
Assay: HIV-1 Env-mediated cell fusion inhibitors, dose response, CCR5-tropic Env (AID 2279)
Settings: CCR5-tropic HIV-1 Env, reporter read-out; series mostly up to 50 µM
In the case of O=C1NC(=S)N(c2ccc(F)cc2)C(=O)/C1=C/c1ccco1, the outcome is reported as “inactive”.
For Cc1ccc(N2C(=O)/C(=C/c3ccc(CN(CCC#N)S(C)(=O)=O)o3)C(=O)NC2=S)cc1C, the outcome was “inactive”.
In the case of COc1ccc(N2C(=O)/C(=C/c3ccco3)C(=O)NC2=S)cc1, the outcome is reported as “inactive”.
For O=c1oc2ccccc2c(O)c1C(c1ccc([N+](=O)[O-])cc1)c1c(O)c2ccccc2oc1=O, the outcome was “inactive”.
For O=C1NC(=S)N(c2ccc(F)cc2)C(=O)/C1=C\c1ccoc1, the outcome was “inactive”.
For COc1ccc(OC)c(N2C(=O)/C(=C/c3ccco3)C(=O)NC2=S)c1, the outcome was “inactive”.
In the case of NC(=O)Cn1cc(C=C2C(=O)NC(=O)NC2=O)c2ccccc21, the outcome is reported as “inactive”.
In the case of O=C(O)c1cccc2c1NC(c1cccc([N+](=O)[O-])c1)C1CC(Sc3ccccc3[N+](=O)[O-])C(Cl)C21 (stereo not drawn), the outcome is reported as “inactive”.
